# In PubChem BioAssay (NCATS):
# Inconclusive results are not listed. Entries that show only a call come without a potency. Activity calls are given as the source filed them. Unless noted, calls follow the shape of the full dose curve.
# What was measured:
# [1] = Primary qHTS for inhibitors of SARS-S pseudo-typed particle cell entry (AID 1479145); also: nearly all actives have a fitted effect of over 45% in size
# [2] = Primary qHTS for Huh7 cytotoxicity: counterscreen for inhibitors of MERS-S pseudotyped particle cell entry (AID 1479147)
# [3] = Primary qHTS for inhibitors of MERS-S pseudo-typed particle cell entry (AID 1479149); also: nearly all actives have a fitted effect of over 60% in size; also: potency is read from the fitted curve at half-maximal effect
# [4] = Primary qHTS for Vero E6 cytotoxicity: counterscreen for inhibitors of SARS-S pseudo-typed particle cell entry (AID 1479150)
# [5] = Counterscreen qHTS for small molecule stabilizers of the endoplasmic reticulum resident proteome: GLuc-NoTag assay (AID 1508627; active = well fitted inhibition curve with a large enough effect;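 also: SH-SY5Y cells given compound then 100 nM thapsigargin to empty ER calcium; series mostly up to about 76 µM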)
# Summary of the method: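 Counterscreen line: SH-SY5Y-GLuc-NoTag cells, treated with compound 19 hr before a 4 hr, 100 nM thapsigargin calcium depletion. Secreted Gaussia luciferase in the medium was measured by luminescence after coelenterazine was added (0.07x final), with cells unlysed.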
# [6] = Confirmatory qHTS for small molecule stabilizers of the endoplasmic reticulum resident proteome: Secreted ER Calcium Modulated Protein (SERCaMP) assay (AID 1508628; active = well fitted inhibition curve with a large enough effect;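 also: SH-SY5Y cells given compound 16 h then thapsigargin 100 nM for 4 h; series mostly up to about 76 µM; nearly all actives have a fitted effect of over 40% in size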)
# Summary of the method: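 GLuc-SERCaMP-expressing SH-SY5Y cells, pretreated 16 h with compound, are challenged with thapsigargin to empty ER calcium stores; after 4 h, coelenterazine is added directly to the medium and luminescence is imaged.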
# [7] = Primary qHTS for inhibitors of La Crosse Virus (LACV) - induced cell death in SH-SY5Y cells (AID 1508616; active = well fitted inhibition curve with a large enough effect;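 also: top concentration of the series differs between compounds; higher means more rescue of cells from virus-induced death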)
# Summary of the method: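 Cytopathicity rescue screen: compounds pinned onto SH-SY5Y cells, which are then infected with LACV (MOI 0.01) and held 6 days at 37C. Percent activity is scaled between infected DMSO control and uninfected DMSO control.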
structure (smiles),measurement,setting,value
C[C@@H](CN1CC(=O)NC(=O)C1)N1CC(=O)NC(=O)C1,Potency,[1],inactive
same,Potency,[2],inactive
same,Potency,[3],inactive
same,Potency,[4],inactive
Cc1oc(=O)oc1COC(=O)[C@@H]1N2C(=O)[C@@H](NC(=O)[C@H](N)c3ccccc3)[C@H]2SC1(C)C,Potency,[1],inactive
same,Potency,[2],inactive
same,Potency,[3],inactive
same,Potency,[4],inactive
O=C(CCOCCOCCOCCOCCC(=O)Nc1c(I)cc(I)c(C(=O)O)c1I)Nc1c(I)cc(I)c(C(=O)O)c1I,Potency,[1],inactive
same,Potency,[2],inactive
same,Potency,[3],inactive
same,Potency,[4],inactive
Cc1cc(O)c2c(O)c3c(O)cccc3cc2c1,Potency,[1],inactive
same,Potency,[2],inactive
same,Potency,[3],inactive
same,Potency,[4],inactive
CS(=O)(=O)c1ccc([C@@H](O)[C@@H](CO)NC(=O)C(Cl)Cl)cc1,Potency,[1],inactive
same,Potency,[2],inactive
same,Potency,[3],inactive
same,Potency,[4],inactive
COc1cc(/C=C/C(=O)O[C@H]2CC[C@]34C[C@]35CC[C@]3(C)[C@@H]([C@H](C)CCC=C(C)C)CC[C@@]3(C)[C@@H]5CC[C@H]4C2(C)C)ccc1O,Potency,[1],inactive
same,Potency,[2],inactive
same,Potency,[3],inactive
same,Potency,[4],inactive
COc1ccc(C2C(=O)c3ccccc3C2=O)cc1,Potency,[1],inactive
same,Potency,[2],inactive
same,Potency,[3],inactive
same,Potency,[4],inactive
Cc1ccc(C(C)C)c(O)c1,Potency,[1],inactive
same,Potency,[2],inactive
same,Potency,[3],inactive
same,Potency,[4],inactive
O=C(O)c1ccccc1Nc1cccc(C(F)(F)F)c1,Potency,[1],inactive
same,Potency,[2],inactive
same,Potency,[3],inactive
same,Potency,[4],inactive
COCC(=O)Nc1c(I)c(C(=O)NCC(O)CO)c(I)c(C(=O)N(C)CC(O)CO)c1I (stereo unspecified),Potency,[1],inactive
same,Potency,[2],inactive
same,Potency,[3],inactive
same,Potency,[4],inactive
N#Cc1ccc(C(c2ccc(C#N)cc2)n2cncn2)cc1,Potency,[1],inactive
same,Potency,[2],inactive
same,Potency,[3],inactive
same,Potency,[4],inactive
O=C1c2ccccc2C(=O)c2c1ccc(O)c2O,Potency,[1],inactive
same,Potency,[2],inactive
same,Potency,[3],inactive
same,Potency,[4],inactive
NC(N)=Nc1nc(CSCC/C(N)=N/S(N)(=O)=O)cs1,Potency,[1],inactive
same,Potency,[2],inactive
same,Potency,[3],inactive
same,Potency,[4],inactive
c1ccc2c(CC3=NCCN3)cccc2c1,Potency,[1],inactive
same,Potency,[2],inactive
same,Potency,[3],inactive
same,Potency,[4],inactive
O=C(NCC1CCCCN1)c1cc(OCC(F)(F)F)ccc1OCC(F)(F)F (stereo unspecified),Potency,[1],inactive
same,Potency,[2],inactive
same,Potency,[3],inactive
same,Potency,[4],inactive
O=C(O)Cc1cccc2ccccc12,Potency,[1],inactive
same,Potency,[2],inactive
same,Potency,[3],inactive
same,Potency,[4],inactive
CC(C)Cc1ccc(C(C)C(=O)O)cc1 (stereo unspecified),Potency,[1],inactive
same,Potency,[2],inactive
same,Potency,[3],inactive
same,Potency,[4],inactive
O=c1oc2ccccc2c(O)c1Cc1c(O)c2ccccc2oc1=O,outcome,[5],inactive
same,Potency,[6],inactive
O=c1c(C2CC(c3ccc(-c4ccc(Br)cc4)cc3)Cc3ccccc32)c(O)sc2ccccc12 (stereo unspecified),outcome,[7],inactive
CCOc1ccc(NS(=O)(=O)c2ccc(N)cc2)nn1,Potency,[2],inactive
same,Potency,[3],inactive
same,Potency,[4],inactive
CCCCCCNC(=O)n1cc(F)c(=O)[nH]c1=O,Potency,[2],inactive
same,Potency,[3],5.01 µM (active)
same,Potency,[4],inactive
Oc1ccccc1,Potency,[2],inactive
same,Potency,[3],inactive
same,Potency,[4],inactive
Cc1cc2nc3c(=O)[nH]c(=O)nc-3n(C[C@H](O)[C@H](O)[C@H](O)CO)c2cc1C,Potency,[2],inactive
same,Potency,[3],inactive
same,Potency,[4],inactive
CC(=O)Nc1ccc(S(=O)(=O)Nc2cc(C)on2)cc1,Potency,[2],inactive
same,Potency,[3],inactive
same,Potency,[4],inactive
CCCNC(C)C(=O)Nc1c(C)csc1C(=O)OC (stereo unspecified),Potency,[2],inactive
same,Potency,[3],inactive
same,Potency,[4],inactive
CCCCC[C@H](O)/C=C/[C@@H]1[C@H]2C/C(=C/CCCC(=O)O)O[C@H]2C[C@H]1O,Potency,[2],inactive
same,Potency,[3],inactive
same,Potency,[4],inactive
COc1ccc2c(c1)c(CC(=O)OC/C=C(\C)CC/C=C(\C)CCC=C(C)C)c(C)n2C(=O)c1ccc(Cl)cc1,Potency,[2],inactive
same,Potency,[3],inactive
same,Potency,[4],inactive
CC(=O)N(CC(O)CO)c1c(I)c(C(=O)NCC(O)CO)c(I)c(C(=O)NCC(O)CO)c1I (stereo unspecified),Potency,[2],inactive
same,Potency,[3],inactive
same,Potency,[4],inactive
Nc1nc(N)nc(-c2cc(Cl)ccc2Cl)n1,Potency,[2],inactive
same,Potency,[3],inactive
same,Potency,[4],inactive
CC(C)CN(C[C@@H](OP(=O)(O)O)[C@H](Cc1ccccc1)NC(=O)O[C@H]1CCOC1)S(=O)(=O)c1ccc(N)cc1,Potency,[2],inactive
same,Potency,[3],inactive
same,Potency,[4],inactive
C[N+]1(C)[C@@H]2CC(OC(=O)[C@H](CO)c3ccccc3)C[C@H]1[C@@H]1O[C@@H]12 (stereo partly specified),Potency,[2],inactive
same,Potency,[3],inactive
same,Potency,[4],inactive
CCOC(=O)C1=C[C@@H](OC(CC)CC)[C@H](NC(C)=O)[C@@H](N)C1,Potency,[2],inactive
same,Potency,[3],inactive
same,Potency,[4],inactive
CC(=O)[C@H]1CC[C@H]2[C@@H]3C[C@H](C)C4=CC(=O)CC[C@]4(C)[C@H]3[C@@H](O)C[C@]12C,Potency,[2],inactive
same,Potency,[3],inactive
same,Potency,[4],inactive
Cc1ccc(-c2ncc(Cl)cc2-c2ccc(S(C)(=O)=O)cc2)cn1,Potency,[2],inactive
same,Potency,[3],inactive
same,Potency,[4],inactive
